From PubChem BioAssay AID602405 (Broad Institute, 2012)
Among all 360,000 compounds or so, about 350 (0.097%) were called active. Cut-off read from the data, not from the text of the source: active = inhibition above about 16% (passing the limit was not always enough); inconclusive = no clear call, values can overlap the other calls; inactive = below that. Many of the other results were omitted from the sample, so actives are more common in it than they were.

What follows are compounds tested on UDP-N-acetylbacillosamine N-acetyltransferase PglD (Campylobacter jejuni) (assay: C. jejuni PglD acetyltransferase inhibitors, primary screen, biochemical, DTNB colorimetric, single point (AID 602405)). Settings: purified PglD enzyme, DTNB colorimetric CoA detection; at 12.5 µM; stronger effect = higher value.

Structure (SMILES)	inhibition
Cc1noc(C)c1S(=O)(=O)N(C)C[C@H]1Oc2ccc(NC(=O)Cc3ccccc3)cc2CC(=O)N([C@@H](C)CO)C[C@H]1C	2.8% (inactive)
O=C(COc1ccc(Br)cc1)OCC(=O)c1ccc[nH]1	0.716% (inactive)
CC=Cc1ccc2n(c1=O)C[C@@H]1[C@@H](CO)[C@H](C(=O)N3CCCCC3)[C@H]2N1C(=O)C1CCC1 (mixture of isomers)	2.61% (inactive)
C[C@H]1CN([C@@H](C)CO)C(=O)c2cccc(NC(=O)Nc3ccccc3)c2O[C@H]1CN(C)S(=O)(=O)c1ccc(Cl)cc1	1.05% (inactive)
Cc1noc(C)c1NC(=O)N(C)C[C@H]1Oc2c(NS(=O)(=O)c3cccs3)cccc2C(=O)N([C@@H](C)CO)C[C@@H]1C	0.536% (inactive)
COc1ccc(CNC(=O)C2CCN(C(=O)c3ccccc3)CC2)cc1	-3.01% (inactive)
O=C(C[C@@H]1CC[C@@H]2[C@H](COC[C@H](O)CN2Cc2cccc(F)c2)O1)NCc1ccncc1	-0.388% (inactive)
CN(C)/C=C1\C=C(c2ccccc2)OC1=O	-0.491% (inactive)
COc1ccccc1C(=O)Nc1ccc(C)c(S(=O)(=O)N2CCCCC2)c1	-5.07% (inactive)
C[C@@H]1CN([C@H](C)CO)C(=O)Cc2cc(NC(=O)C3CCCCC3)ccc2O[C@@H]1CN(C)S(C)(=O)=O	56.5% (inactive)
CO[C@@H]1CN(C)C(=O)c2cc(NC(=O)C3CCC3)ccc2OC[C@H](C)N(Cc2nccs2)C[C@H]1C	0.477% (inactive)
O=C(C[C@@H]1CC[C@@H](NC(=O)C2CC2)[C@H](CO)O1)NCc1ccncc1	-0.635% (inactive)
C[C@H]1CN([C@@H](C)CO)C(=O)c2cccc(NC(=O)Nc3cccc4ccccc34)c2O[C@@H]1CN(C)C(=O)NC1CCCCC1	0.764% (inactive)
N#C[C@H]1[C@@H](c2ccc(-c3ccccc3F)cc2)[C@H](CO)N1C(=O)c1ccccn1	-0.127% (inactive)
CCNC(=O)Nc1ccc2c(c1)C(=O)N(C)[C@@H]1CC[C@H](CC(=O)NC3CCCCC3)O[C@H]1CO2	1.07% (inactive)
C[C@H](O)C#Cc1ccc2c(c1)O[C@@H](CN(C)C(=O)C1CCCCC1)[C@H](C)CN([C@@H](C)CO)S2(=O)=O	-1% (inactive)
C[C@@H]1CCCCO[C@@H](CN(C)S(=O)(=O)c2ccccc2)[C@H](C)CN([C@H](C)CO)C(=O)c2cc(NC(=O)CCC(F)(F)F)ccc2O1	0.918% (inactive)
Cc1ccc(CN(CC(=O)NCC2CCCO2)S(=O)(=O)c2ccc(C)cc2)cc1 (stereo not drawn)	-1.95% (inactive)
Cc1noc(C)c1S(=O)(=O)N(C)C[C@@H]1Oc2ccc(NC(=O)C3CC3)cc2CC(=O)N([C@@H](C)CO)C[C@@H]1C	-3.27% (inactive)
CCOc1ccc(OCc2ccc(C(=O)Nc3cccc(C)n3)o2)cc1	1.24% (inactive)
O=C(Nc1ccccc1F)N1C[C@H]2[C@@H](c3ccccc31)[C@@H](CO)N2C(=O)Cc1cccnc1	5.55% (inactive)
C[C@@H]1CCCCO[C@H](CN(C)Cc2ccc(C(F)(F)F)cc2)[C@@H](C)CN([C@@H](C)CO)C(=O)c2cc(NC(=O)c3ccncc3)ccc2O1	3.05% (inactive)
